Most compounds without a hit are left out; they make up all but 1.2% or so of the library.
RGS16-Gao HTS – RGS16-Galphao interaction regulator (human); O15492+P09471; bead-based flow cytometry RGS16-Galphao binding, fluorescence; actives lie on both sides; binding response (% of control), % at 10 µM; 0.38% of 220,000 active; AID 1441;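 also: Galphao activated by GDP with aluminum fluoride before binding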
Avidin bead fluor – compound fluoresces at 488/530 nm on avidin beads; compound fluorescence 488/530 nm, flow cytometry; stronger effect = higher value; fluorescence (KMESF) at 10 µM; 0.38% of 220,000 active; in the data active = fluorescence above about 47
RGS7-Gao – modulates binding of RGS7 to human Galphao; Multiplexed bead flow cytometry; actives lie on both sides; binding response (% of control), % at 10 µM; 0.35% of 220,000 active; AID 1439; in the data active = binding response below about 49% or above about 150%; inconclusive = no clear call, values can overlap the other calls; inactive = in between;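 also: fluorescent Galphao held in activated GDP-AlF4 state binding bead-coupled RGS7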
Target sequence (P09471 whole entry, looked up): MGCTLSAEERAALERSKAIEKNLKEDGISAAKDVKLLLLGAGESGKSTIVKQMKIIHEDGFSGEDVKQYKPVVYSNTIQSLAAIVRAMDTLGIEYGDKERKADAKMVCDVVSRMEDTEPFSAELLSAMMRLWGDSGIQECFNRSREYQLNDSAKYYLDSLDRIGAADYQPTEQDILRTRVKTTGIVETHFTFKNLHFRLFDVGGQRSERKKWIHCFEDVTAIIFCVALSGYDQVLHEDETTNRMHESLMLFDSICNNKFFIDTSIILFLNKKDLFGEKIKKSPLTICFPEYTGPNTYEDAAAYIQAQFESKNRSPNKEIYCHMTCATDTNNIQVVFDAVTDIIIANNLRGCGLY
GSH fluor – GSH bead compound fluorescence profile; 0.25% of 190,000 active; AID 1776; GSH beads flow cytometry, compound fluorescence 488/530 nm; stronger effect = higher value; fluorescence (KMESF) at 10 µM; in the data active = fluorescence above about 89;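 also: glutathione beads carrying GST-tagged Bcl family fusion proteins plus one bare bead set; values are compound well signal with DMSO vehicle wells as background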
RGS4-Gao reg – modulates binding of RGS4 to human Galphao; P09471; Multiplexed bead flow cytometry; actives lie on both sides; binding response (% of control), % at 10 µM; 0.33% of 220,000 active; AID 1415; in the data active = binding response below about 49% or above about 150%; inactive = in between;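 also: fluorescent Galphao activated with aluminum fluoride binding bead-coupled RGS4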
RGS8-Gao reg – regulators of human RGS8-Galphao interaction; response (percent of control binding), % at 10 µM; P09471; AID 1423; multiplexed bead flow cytometry, RGS8-Galphao binding; actives lie on both sides; 0.34% of 220,000 active; in the data active = response below about 60% or above about 140%; inactive = in between;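 also: Galphao activated as the GDP aluminium fluoride complex binding bead-coupled RGS8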
RGS4-Gao HTS – modulates binding between human RGS4 and Galphao; multiplexed bead flow cytometry, RGS–Galpha-o binding; RGS4–Galpha-o binding response, % at 10 µM; shares compounds with RGS16-Gao HTS; 99% of 1,600 active;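 also: fluorescently labeled Galpha-o bound to GDP with aluminium fluoride binding biotinylated RGS beads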
Avidin counter – counter-screen: compounds disrupting biotin binding to avidin beads | shares compounds with RGS16-Gao HTS | streptavidin beads, fluorescein-biotin binding, flow cytometry | inhibition, % at 10 µM | 1,700 tested, under 10 active | AID 1783;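 active = inhibition above 50%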;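 also: median green fluorescence of gated singlet beads compared with DMSO control wells; 0% = DMSO wells and 100% = complete loss of bead fluorescence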
RGS8-Gao single – confirmation of regulators of human RGS8-Galphao interaction; shares compounds with RGS16-Gao HTS; bead-based flow cytometry RGS8-Galphao binding, fluorescence; actives lie on both sides; binding response (% of control), % at 10 µM; 3% of 1,700 active; AID 1836; in the data active = binding response below about 72% or above about 130%; inactive = in between;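 also: Galphao activated as GDP AlF4 complex before binding bead RGS8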
RGS7-Gao single – RGS7-Galphao interaction regulation, single point confirmation | shares compounds with RGS16-Gao HTS | bead-based flow cytometry RGS7-Galphao binding; actives lie on both sides | response (percent of control binding), % at 10 µM | 7.8% of 1,700 active; in the data active = response below about 75% or above about 130%; inactive = in between;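 also: fluorescent Galphao activated with GDP and aluminum fluoride binding bead-coupled RGS7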
RGS16-Gao single – RGS16-Galphao interaction regulation, single point confirmation; 4% of 1,700 active; AID 1838; bead-based flow cytometry, RGS16-Galphao binding; actives lie on both sides; shares compounds with RGS16-Gao HTS; response (% of control binding), % at 10 µM; in the data active = response below about 74% or above about 130%; inactive = in between;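 also: Galphao activated as the GDP aluminium fluoride complex binding bead-coupled RGS16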
RGS4-Gao single – RGS4-Galphao interaction regulation, single point confirmation; shares compounds with RGS16-Gao HTS; RGS4-Galphao binding, multiplexed bead flow cytometry; actives lie on both sides; binding response (% of control), % at 10 µM; 4% of 1,700 active; AID 1840; in the data active = binding response below about 74% or above about 130%; inactive = in between
RGS19-Gao single – RGS19-Galphao interaction regulation, single point confirmation. response (percent of control binding), % at 10 µM. bead-based flow cytometry RGS19-Galphao binding; actives lie on both sides. AID 1841. 5% of 1,700 active. shares compounds with RGS16-Gao HTS; in the data active = response below about 50% or above about 160%; inactive = in between;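 also: 100% = no compound control and 0% = blank background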
Target sequence (P09471 whole entry, looked up): as above
Target sequence (P49795 whole entry, looked up): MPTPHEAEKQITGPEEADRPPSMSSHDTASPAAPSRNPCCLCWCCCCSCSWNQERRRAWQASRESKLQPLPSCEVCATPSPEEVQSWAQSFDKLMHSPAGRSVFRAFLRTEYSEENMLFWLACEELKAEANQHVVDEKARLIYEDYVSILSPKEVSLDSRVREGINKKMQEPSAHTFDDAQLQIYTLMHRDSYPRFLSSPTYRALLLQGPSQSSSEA
* marks the source's active call; other numbers are inactive results; ? = inconclusive; nt = no result shown; [ ] = remark or other dose. Unless noted, no rule for the calls is given here.

SMILES	RGS16-Gao HTS	Avidin bead fluor	RGS7-Gao	GSH fluor	RGS4-Gao reg	RGS8-Gao reg	Avidin counter	RGS8-Gao single	RGS7-Gao single	RGS16-Gao single	RGS4-Gao single	RGS19-Gao single	others
Oc1ccc(/C=N/Nc2ncnc3nc[nH]c23)cc1	33	2	?	nt	37*	52*	-2	102	84	95	84	117
Cc1c(/C=N/NC(=O)c2cccnc2)c2ccccc2n1Cc1ccccc1	115	8	154*[activator]	22	120	106	3	103	124	106	114	111	RGS4-Gao HTS=120*
COCCCNC(=O)CCCn1c(=O)c2ccccc2n(Cc2cccc([N+](=O)[O-])c2)c1=O	114	8	100	16	99	94	nt	nt	nt	nt	nt	nt
O=c1c2ccccc2sn1-c1nccs1	78	16	101	9	98	75	nt	nt	nt	nt	nt	nt
CCOc1ccc(N2C(=O)CC(NNc3nc4ccccc4s3)C2=O)cc1 (stereo not drawn)	93	7	?	nt	92	96	nt	nt	nt	nt	nt	nt
Cn1c(=O)c([N+](=O)[O-])c(NCC2CCCO2)c2ccccc21 (stereo not drawn)	103	11	?	nt	103	100	nt	nt	nt	nt	nt	nt
COc1ccc(C(=S)N2CCOCC2)cc1OC(=O)c1cc([N+](=O)[O-])c(C)c([N+](=O)[O-])c1	104	14	107	16	100	101	nt	nt	nt	nt	nt	nt
O=C(Nc1ccc([N+](=O)[O-])cc1)Nc1ccc(Cl)cc1F	-52	-2	-4.6*	24	11*	4.4*	0	100	102	102	99	102
CC(C)Cc1nnc(NC(=O)CSc2ccccn2)s1	nt	nt	nt	39	nt	nt	0	102	97	102	99	105
Cc1ccc(N2C(=O)C3ON(c4ccccc4)C(CC(C)C)C3C2=O)cc1 (stereo not drawn)	100	6	?	nt	102	100	nt	nt	nt	nt	nt	nt
CC(C)(C)NC(=O)CSc1nc(N)c(-c2ccccc2)c(=O)[nH]1	109	15	99	14	103	105	nt	nt	nt	nt	nt	nt
CCOc1ccc(S(=O)(=O)N/N=C(\C)C2CCCCC2)cc1	14*	6	98	5	101	76	2	99	100	100	101	114	RGS4-Gao HTS=101*
CCOC(=O)c1c(-c2cccs2)csc1NC(=O)CN(CC)CC	38	2	42*	27	46*	55*	-1	99	95	99	95	105
O=C(NC(Cc1ccccc1)C(=O)O)/C(=C/c1ccc([N+](=O)[O-])cc1)NC(=O)c1ccccc1Br (stereo not drawn)	105	10	100	11	105	102	nt	nt	nt	nt	nt	nt
CCN(CC)C(=O)CC(c1ccc(N(C)C)cc1)c1c(O)cc(OC)cc1OC (stereo not drawn)	103	11	?	nt	105	103	nt	nt	nt	nt	nt	nt
CC(=O)OCC(=O)Nc1ccc([N+](=O)[O-])cc1Cl	104	8	106	21	102	103	nt	nt	nt	nt	nt	nt
O=C(N1CCN(c2ccccc2)CC1)C12CC3CC(CC(C3)C1)C2	106	12	104	23	105	103	nt	nt	nt	nt	nt	nt
O=C(Cn1cccc1C(=O)c1ccccc1)NCCC1=CCCCC1	104	9	103	24	102	101	nt	nt	nt	nt	nt	nt
CCOc1ccc(CC(=O)Nc2ccc(NC(=O)c3ccco3)cc2)cc1OCC	16*	1	20*	12	28*	23*	0	102	104	105	105	100
O=C(CCC(=O)Nc1ccc(Cl)cc1Cl)NNC(=O)Nc1ccccc1	99	9	?	19	101	99	nt	nt	nt	nt	nt	nt
CCc1c(C)sc(NC(=O)c2cccs2)c1C(=O)OC(C)C	99	11	100	28	100	101	nt	nt	nt	nt	nt	nt
CCc1ccc2c(c1)cc(CN(C(=S)Nc1cccc(C)c1)C1CC1)c1nnnn12	98	27	99	10	100	101	nt	nt	nt	nt	nt	nt
O=C(O)C1CCCN1S(=O)(=O)c1ccc2[nH]c(=O)c(=O)[nH]c2c1 (stereo not drawn)	161	22	144	33	158*[activator]	133	1	102	102	100	102	79
CN1C(=O)CSc2ccc(NC(=O)N3CCC(N4CCCCC4)CC3)cc21	278*[activator]	4	110	59	109	127	-5	98	64*	77	77	65	RGS4-Gao HTS=109*
CCc1ccc(S(=O)(=O)/N=C2/C=C(Sc3ncn[nH]3)C(=O)c3ccccc32)cc1	24*	7	84	21	92	63	nt	nt	nt	nt	nt	nt	RGS4-Gao HTS=92*
SMILES	RGS16-Gao HTS	Avidin bead fluor	RGS7-Gao	GSH fluor	RGS4-Gao reg	RGS8-Gao reg	Avidin counter	RGS8-Gao single	RGS7-Gao single	RGS16-Gao single	RGS4-Gao single	RGS19-Gao single	others
O=C(CN1c2ccccc2Sc2ccccc21)NNC(=O)Nc1cccc(Cl)c1	102	8	?	nt	100	100	nt	nt	nt	nt	nt	nt
O=C(/C=C/c1ccc(O)c(O)c1)O[C@H](Cc1ccc(O)c(O)c1)C(=O)O	83	6	?	nt	88	73	nt	nt	nt	nt	nt	nt
Cc1ccc(C(C(=O)NCC2CCCO2)N(Cc2ccccc2)C(=O)c2ccc(-c3ccccc3)[nH]2)o1 (stereo not drawn)	101	4	94	11	97	97	nt	nt	nt	nt	nt	nt
COc1ccc(C(=O)Nc2ccc(-c3cn4ccsc4n3)cc2)cc1S(=O)(=O)N1CCOCC1	-56*	nt	-7.2*	4	-46*	17*	-1	98	93	99	98	98
Cc1cc(N2CCN(c3ccccc3)CC2)n2nnnc2n1	111	41	105	13	111	102	nt	nt	nt	nt	nt	nt
O=C(C1CCN(S(=O)(=O)c2cccc3cccnc23)CC1)N1CCN(c2ccccc2)CC1	189	3	100	12	105	122	nt	nt	nt	nt	nt	nt
CC1=C(C(=O)OCC2CCCO2)C(c2coc3ccccc3c2=O)C2=C(CC(C)(C)CC2=O)N1 (stereo not drawn)	97	9	92	14	95	97	nt	nt	nt	nt	nt	nt
